{"source": "PubChem BioAssay", "key": {"[1]": {"assay": "inhibitors of TNFa-induced NFkB p65 translocation, primary screen, imaging, HUVEC, MLSMR starter and 10KST1 sets (AID 438;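 active = inhibition above 20% together with a positive visual image hit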;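 also: compound added about 3h40 before a 20 min TNFalpha stimulation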;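 as to inhibition: signal is the nuclear over cytoplasmic p65 intensity ratio per well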)", "conditions": "HUVEC TNFa-induced p65 nuclear translocation; cell count: measured here: nuclei count (cytotoxicity indicator), at 2.08 µM unless noted; inhibition: at 2 µM, stronger effect = higher value unless noted"}, "[2]": {"assay": "inhibitors of mutant huntingtin aggregation, primary screen, imaging, exon1htt(103Q)mCFP cells, high-content imaging (AID 483;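 active = visual image review flags a hit and inhibition of aggregation exceeds 20%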;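 also: compound exposure lasted 3 days before fixation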;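 as to nuclei count: percent of the per-plate median nuclei count of sample wells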)", "conditions": "exon1htt(103Q)mCFP cell line, aggregate imaging, at 2 µM; inhibition of aggregation: stronger effect = higher value; nuclei count: measured here: cell count, toxicity"}, "[3]": {"assay": "inhibitors of E-selectin induction by TNFa, primary screen, imaging, HUVEC, immunofluorescence, MLSMR starter and 10KST1 sets (AID 487;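 active = visually confirmed hit in the image check and inhibition above 20%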;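 as to inhibition: signal is fraction of cell area covered by stained E-selectin grains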;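 as to nuclei count: 100% = median nuclei count of all wells on the same plate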)", "conditions": "HUVEC TNFalpha-induced E-selectin immunofluorescence imaging, at 2 µM; inhibition: stronger effect = higher value; nuclei count: measured here: cell number, toxicity"}, "[4]": {"molecular_target": "Voltage-gated potassium channel subunit beta-2 (Rattus norvegicus) (UniProt P62483)", "sequence (P62483 whole entry, looked up)": "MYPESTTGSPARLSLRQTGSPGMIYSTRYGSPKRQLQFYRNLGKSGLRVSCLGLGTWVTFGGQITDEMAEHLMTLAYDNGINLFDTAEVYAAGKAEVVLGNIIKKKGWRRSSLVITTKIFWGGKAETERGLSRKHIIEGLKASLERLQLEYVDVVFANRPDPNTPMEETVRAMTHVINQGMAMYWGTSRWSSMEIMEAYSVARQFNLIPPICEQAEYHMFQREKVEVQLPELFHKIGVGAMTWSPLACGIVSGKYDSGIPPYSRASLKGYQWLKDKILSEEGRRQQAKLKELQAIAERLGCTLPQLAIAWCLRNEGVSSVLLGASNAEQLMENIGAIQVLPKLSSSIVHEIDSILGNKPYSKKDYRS", "assay": "KvBeta enzyme negative modulators, primary screen, biochemical, NADPH fluorescence (AID 622;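 active = fluorescence slope higher than the sample average by over 3 SD, cut at about -0.22 in these data, passing the limit was not always enough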;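 also: slope of raw intensity against log time taken from 70 to 1610 s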)", "conditions": "recombinant KvBeta, 4-cyanobenzaldehyde reduction, at 10 µM, stronger effect = higher value"}, "[5]": {"molecular_target": "Voltage-gated potassium channel subunit beta-2 (Rattus norvegicus) (UniProt P62483)", "assay": "KvBeta positive modulators, primary screen, biochemical, NADPH fluorescence (AID 623;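 active = NADPH fluorescence slope more negative than the mean of all samples by about 3 SD, 99.7% confidence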;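 also: fluorescence intensity change per second fitted from 20 to 320 s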)", "conditions": "Recombinant KvBeta, NADPH fluorescence decrease slope, 10 min; at 10 µM; stronger effect = lower value"}, "[6]": {"molecular_target": "Alpha-2C adrenergic receptor (Homo sapiens) (UniProt P18825)", "sequence (P18825 whole entry, looked up)": "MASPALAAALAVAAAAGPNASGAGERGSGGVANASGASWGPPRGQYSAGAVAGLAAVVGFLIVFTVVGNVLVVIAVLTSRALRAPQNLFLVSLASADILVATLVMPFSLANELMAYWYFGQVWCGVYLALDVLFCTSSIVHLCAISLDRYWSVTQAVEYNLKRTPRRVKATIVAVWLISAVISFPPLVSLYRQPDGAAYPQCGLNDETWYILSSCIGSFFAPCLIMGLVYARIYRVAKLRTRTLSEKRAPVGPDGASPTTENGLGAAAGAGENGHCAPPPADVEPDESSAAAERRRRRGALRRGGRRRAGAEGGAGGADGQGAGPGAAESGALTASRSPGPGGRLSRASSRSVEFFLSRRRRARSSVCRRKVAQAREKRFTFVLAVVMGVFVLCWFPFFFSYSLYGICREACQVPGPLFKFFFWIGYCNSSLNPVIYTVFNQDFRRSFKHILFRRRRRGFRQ", "assay": "modulators of alpha2C/GIRK thallium flux, primary screen, cell-based, HEK293 alpha2C/GIRK1/2 (AID 624;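 active = fluorescence slope after compound addition differing from the mean of all screened samples at 99.7% confidence, in either direction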;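 also: slope of fluorescence ratio to pre-addition baseline per second over 15 to 24 s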)", "conditions": "thallium flux BTC fluorescence, at 10 µM, actives lie on both sides"}, "[7]": {"assay": "inhibitors of Sendai virus-induced IRF3 signaling, primary screen, TLR/RLR signaling modifier project, cell-based, Sendai virus stimulus, luciferase, 10K MLSCN set (AID 602276);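 also: firefly luciferase from ISG56 promoter only with Renilla not read in this screen; 0% = Sendai virus plus DMSO and 100% = medium plus DMSO without virus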", "conditions": "HEK293 RL24 IRF3 luciferase reporter, at 10 µM, stronger effect = higher value"}, "[8]": {"assay": "inhibitors of poly I:C-induced TLR3 signaling, primary screen, cell-based, poly I:C stimulus, luciferase, 10K MLSCN set (AID 602277;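 active = inhibition of the reporter signal at or above 50%; inactive = inhibition below 50%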)", "conditions": "HEK293-TLR3 RL24 IRF3 luciferase reporter, at 10 µM, stronger effect = higher value"}, "[9]": {"molecular_target": "Muscarinic acetylcholine receptor M4 (Homo sapiens) (UniProt P08173)", "sequence (P08173 whole entry, looked up)": "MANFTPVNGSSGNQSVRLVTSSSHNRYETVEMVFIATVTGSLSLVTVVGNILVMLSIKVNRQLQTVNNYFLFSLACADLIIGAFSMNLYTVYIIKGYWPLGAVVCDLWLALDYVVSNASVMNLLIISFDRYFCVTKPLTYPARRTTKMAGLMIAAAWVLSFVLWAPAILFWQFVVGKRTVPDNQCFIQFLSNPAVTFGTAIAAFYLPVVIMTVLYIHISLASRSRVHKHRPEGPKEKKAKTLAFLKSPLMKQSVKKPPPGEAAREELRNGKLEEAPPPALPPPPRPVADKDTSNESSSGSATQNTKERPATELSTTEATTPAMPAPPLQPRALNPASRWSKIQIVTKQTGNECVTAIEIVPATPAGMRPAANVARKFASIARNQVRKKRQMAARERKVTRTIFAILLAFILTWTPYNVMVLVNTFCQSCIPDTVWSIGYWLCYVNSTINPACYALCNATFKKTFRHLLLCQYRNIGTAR", "assay": "compounds altering M4/GIRK thallium flux, either direction, primary screen, M4 allosteric agonist project, cell-based, HEK293 M4/GIRK, BTC-AM (AID 625;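 active = fluorescence slope after compound addition differing from the mean of all tested samples at 99.7% confidence, mostly higher but some lower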;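 also: thallium influx through GIRK channels coupled to M4 in HEK293 cells with BTC-AM dye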)", "conditions": "at 10 µM, actives lie on both sides"}, "[10]": {"assay": "inhibitors of larval lipid processing in zebrafish, primary screen, whole organism, PED6 fluorescence, gall bladder and intestine (AID 686;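 active = a full or partial loss of lipid-probe fluorescence in the fish gall bladder, intestine or both, judged by eye; inactive = no fluorescence loss, or compound toxic to the fish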;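 also: larvae 5 to 7 days old with five fish per well; signal comes from phospholipase A2 cleavage of quenched PED6 carried via bile; overnight exposure to compound and PED6 before scoring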)", "conditions": "Zebrafish larvae PED6 lipid processing, fluorescence scoring"}}, "note": "Active and inactive are the calls of the source.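 The calls were made as follows, unless noted: active = inhibition at or above 50% at 10 µM; inactive = inhibition below 50%.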", "data": [{"smiles": "Nc1ccnn1C1CCNCC1", "values": [{"measurement": "cell count", "setting": "[1]", "value": 285}, {"measurement": "inhibition", "setting": "[1]", "value": "2.4% (inactive)"}, {"measurement": "inhibition of aggregation", "setting": "[2]", "value": "6.2% (inactive)"}, {"measurement": "nuclei count", "setting": "[2]", "value": 99.6, "unit": "%"}, {"measurement": "inhibition", "setting": "[3]", "value": "-43.8% (inactive)"}, {"measurement": "nuclei count", "setting": "[3]", "value": 127, "unit": "%"}, {"measurement": "fluorescence slope", "setting": "[4]", "value": "-0.541 (inactive)"}, {"measurement": "NADPH fluorescence slope", "setting": "[5]", "value": "2.9e-05 (inactive)"}, {"measurement": "slope", "setting": "[6]", "value": "0.00512 (inactive)"}, {"measurement": "inhibition", "setting": "[7]", "value": "5.24% (inactive)"}, {"measurement": "inhibition", "setting": "[8]", "value": "17.3% (inactive)"}]}, {"smiles": "Cc1ccc(O)c(CN2CCN(c3ccccc3)CC2)c1", "values": [{"measurement": "cell count", "setting": "[1]", "value": 307}, {"measurement": "inhibition", "setting": "[1]", "value": "1% (inactive)"}, {"measurement": "inhibition of aggregation", "setting": "[2]", "value": "-4.7% (inactive)"}, {"measurement": "nuclei count", "setting": "[2]", "value": 95.9, "unit": "%"}, {"measurement": "inhibition", "setting": "[3]", "value": "-91.9% (inactive)"}, {"measurement": "nuclei count", "setting": "[3]", "value": 120, "unit": "%"}, {"measurement": "fluorescence slope", "setting": "[4]", "value": "-0.202 (inactive)"}, {"measurement": "NADPH fluorescence slope", "setting": "[5]", "value": "-1.8e-05 (inactive)"}, {"measurement": "fluorescence slope", "setting": "[9]", "value": "0.00457 (inactive)"}, {"measurement": "inhibition", "setting": "[7]", "value": "12% (inactive)"}, {"measurement": "inhibition", "setting": "[8]", "value": "15.6% (inactive)"}]}, {"smiles": "CCCCn1c(O)c(C(C)=Nc2cccc(C(=O)O)c2)c(=O)[nH]c1=O", "values": [{"measurement": "cell count", "setting": "[1]", "value": 278}, {"measurement": "inhibition", "setting": "[1]", "value": "6.8% (inactive)"}, {"measurement": "inhibition of aggregation", "setting": "[2]", "value": "4.7% (inactive)"}, {"measurement": "nuclei count", "setting": "[2]", "value": 75.2, "unit": "%"}, {"measurement": "inhibition", "setting": "[3]", "value": "-151% (inactive)"}, {"measurement": "nuclei count", "setting": "[3]", "value": 199, "unit": "%"}, {"measurement": "fluorescence slope", "setting": "[4]", "value": "-0.604 (inactive)"}, {"measurement": "NADPH fluorescence slope", "setting": "[5]", "value": "2.7e-05 (inactive)"}, {"measurement": "fluorescence slope", "setting": "[9]", "value": "0.00369 (inactive)"}, {"measurement": "inhibition", "setting": "[7]", "value": "4.58% (inactive)"}, {"measurement": "inhibition", "setting": "[8]", "value": "3.8% (inactive)"}]}, {"smiles": "COc1ccccc1CN1CCN(C(=O)Cc2ccccc2)CC1", "values": [{"measurement": "cell count", "setting": "[1]", "value": 466}, {"measurement": "inhibition", "setting": "[1]", "value": "5.9% (inactive)"}, {"measurement": "inhibition of aggregation", "setting": "[2]", "value": "2.7% (inactive)"}, {"measurement": "nuclei count", "setting": "[2]", "value": 101, "unit": "%"}, {"measurement": "inhibition", "setting": "[3]", "value": "18.9% (inactive)"}, {"measurement": "nuclei count", "setting": "[3]", "value": 112, "unit": "%"}, {"measurement": "fluorescence slope", "setting": "[4]", "value": "-0.326 (inactive)"}, {"measurement": "NADPH fluorescence slope", "setting": "[5]", "value": "3.1e-06 (inactive)"}, {"measurement": "slope", "setting": "[6]", "value": "0.00694 (inactive)"}, {"measurement": "outcome", "setting": "[10]", "value": "inactive"}, {"measurement": "inhibition", "setting": "[7]", "value": "-1.53% (inactive)"}, {"measurement": "inhibition", "setting": "[8]", "value": "3.43% (inactive)"}]}, {"smiles": "O=C(Cn1cc(C(=O)c2ccccc2)c2ccccc21)NCc1ccco1", "values": [{"measurement": "cell count", "setting": "[1]", "value": 229}, {"measurement": "inhibition", "setting": "[1]", "value": "-1.4% (inactive)"}, {"measurement": "inhibition of aggregation", "setting": "[2]", "value": "3.1% (inactive)"}, {"measurement": "nuclei count", "setting": "[2]", "value": 89.8, "unit": "%"}, {"measurement": "inhibition", "setting": "[3]", "value": "-0.3% (inactive)"}, {"measurement": "nuclei count", "setting": "[3]", "value": 103, "unit": "%"}, {"measurement": "fluorescence slope", "setting": "[4]", "value": "-0.567 (inactive)"}, {"measurement": "NADPH fluorescence slope", "setting": "[5]", "value": "-1.5e-05 (inactive)"}, {"measurement": "fluorescence slope", "setting": "[9]", "value": "0.00474 (inactive)"}, {"measurement": "inhibition", "setting": "[7]", "value": "-5.96% (inactive)"}, {"measurement": "inhibition", "setting": "[8]", "value": "-16.8% (inactive)"}]}, {"smiles": "N#Cc1ccccc1Cn1cc(C(=O)c2ccco2)c2ccccc21", "values": [{"measurement": "cell count", "setting": "[1]", "value": 353}, {"measurement": "inhibition", "setting": "[1]", "value": "6% (inactive)"}, {"measurement": "inhibition of aggregation", "setting": "[2]", "value": "23.1% (inactive)"}, {"measurement": "nuclei count", "setting": "[2]", "value": 76.5, "unit": "%"}, {"measurement": "inhibition", "setting": "[3]", "value": "-3.7% (inactive)"}, {"measurement": "nuclei count", "setting": "[3]", "value": 80.5, "unit": "%"}, {"measurement": "fluorescence slope", "setting": "[4]", "value": "-0.254 (inactive)"}, {"measurement": "NADPH fluorescence slope", "setting": "[5]", "value": "-2.3e-05 (inactive)"}, {"measurement": "fluorescence slope", "setting": "[9]", "value": "0.00586 (inactive)"}, {"measurement": "inhibition", "setting": "[7]", "value": "16.6% (inactive)"}, {"measurement": "inhibition", "setting": "[8]", "value": "15.1% (inactive)"}]}, {"smiles": "OC(CNC1CCCCC1)c1ccccc1", "note": "(centres undefined)", "values": [{"measurement": "cell count", "setting": "[1]", "value": 317}, {"measurement": "inhibition", "setting": "[1]", "value": "-2.5% (inactive)"}, {"measurement": "inhibition of aggregation", "setting": "[2]", "value": "17.9% (inactive)"}, {"measurement": "nuclei count", "setting": "[2]", "value": 107, "unit": "%"}, {"measurement": "inhibition", "setting": "[3]", "value": "-91.2% (inactive)"}, {"measurement": "nuclei count", "setting": "[3]", "value": 105, "unit": "%"}, {"measurement": "fluorescence slope", "setting": "[4]", "value": "-0.399 (inactive)"}, {"measurement": "NADPH fluorescence slope", "setting": "[5]", "value": "-4.1e-05 (inactive)"}, {"measurement": "slope", "setting": "[6]", "value": "0.00434 (inactive)"}, {"measurement": "outcome", "setting": "[10]", "value": "inactive"}, {"measurement": "inhibition", "setting": "[7]", "value": "10.6% (inactive)"}, {"measurement": "inhibition", "setting": "[8]", "value": "22.6% (inactive)"}]}]}
